FMDV antiviral: antivirals against foot and mouth disease virus; AID 1159524; hit rate 1.2% among 410,000; Potency, µM (titrated, usually from 57.9 µM), usual class: inhibitors; FMDV antiviral cell-based qHTS; calls by dose curve; tested in HEK293T cells; note: read-out not given here; nearly all actives have a fitted effect of over 45% in size
AmpC no deterg: AmpC beta-lactamase inhibition without detergent. hit rate 0.52% among 330,000. Potency, µM (highest dose often 57.1 µM), hits mostly inhibitors. AmpC nitrocefin hydrolysis, absorbance 480 nm, 0.0001% Triton; note: nearly all actives have a fitted effect of over 20% in size
Target sequence (P00811 whole entry, looked up): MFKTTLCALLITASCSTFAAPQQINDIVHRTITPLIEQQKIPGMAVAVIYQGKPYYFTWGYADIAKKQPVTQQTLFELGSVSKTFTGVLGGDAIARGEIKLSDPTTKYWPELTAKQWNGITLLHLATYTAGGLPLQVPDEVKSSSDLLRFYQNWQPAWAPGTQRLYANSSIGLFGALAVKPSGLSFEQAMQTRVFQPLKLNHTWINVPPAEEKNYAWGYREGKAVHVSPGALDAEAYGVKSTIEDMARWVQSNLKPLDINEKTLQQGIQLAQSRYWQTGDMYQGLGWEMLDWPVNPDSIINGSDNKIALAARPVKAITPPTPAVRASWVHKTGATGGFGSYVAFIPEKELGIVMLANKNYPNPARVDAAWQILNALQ
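AmpC (5.3 nM in the dispensed reagent) in 20 mM phosphate pH 7.0 with 0.01% (detergent screen) or 0.0001% Triton X-100 was preincubated with compounds for 15 min at room temperature. Nitrocefin was then added from an 800 uM solution, and hydrolysis was followed at 480 nm.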
HCV inh: HCV inhibition; hit rate 3.4% among 340,000; Potency, µM (top dose mostly 41.8 µM), actives largely listed as inhibitors; Huh7.5.1 HCVcc-Cre infection, luciferase reporter, 44 h
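Compounds are dispensed onto cells plated 4 h earlier at 1,000 per well, with HCVcc-Cre virus (about 0.5 moi) added next. Following 44 h of culture, luminescent signal is measured for 15 sec after 15 min with substrate at room temperature.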
HCMV inh: blocks human cytomegalovirus replication. HFF cells, HCMV-luciferase reporter, 72 h; stronger effect = lower value. activity change, negative = inhibition, % at 57.5 µM. hit rate 4.5% among 410,000. AID 1259415; in the data active = activity change below about -60%; inconclusive = no clear call, values can overlap the other calls; inactive = above about -39%
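Two compound doses tested in HFFs infected with HCMV-luciferase, MOI 1 PFU/cell, 72 h at 37C. Lysate luminescence read with OneGlo; data normalized against buffer-only and 10uM Salinomycin inhibitor controls.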
AmpC inh detg: inhibitors of E. coli AmpC beta-lactamase with detergent | Potency, µM (highest dose often 114 µM), actives largely listed as inhibitors | AmpC hydrolysis of nitrocefin, absorbance 480 nm, 0.01% Triton | hit rate 0.041% among 370,000 | AID 485294 | P00811; note: nearly all actives have a fitted effect of over 25% in size
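AmpC (5.3 nM in the dispensed reagent) in 20 mM phosphate pH 7.0 with 0.01% (detergent screen) or 0.0001% Triton X-100 was preincubated with compounds for 15 min at room temperature. Nitrocefin was then added from an 800 uM solution, and hydrolysis was followed at 480 nm.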
Each line names hits and unclear results; the compound was inactive in the other large screens; ! = repeats disagree. Most compounds without a hit are left out; they make up all but 7.3% or so of the library. Unless noted, calls come from the whole dose curve; as a rule, active = well fitted curve in the direction sought with a large enough effect; inconclusive = small, poorly fitted or top-dose-only effect, or another doubt; inactive = no such curve, though single readings can be large; an effect the other way counts as inactive or inconclusive.

CCOC(=O)CSc1nc2ccc(NC(=O)CSc3nnnn3Cc3ccccc3)cc2s1	none
O=C(C1=C[C@H](c2ccc(C(F)(F)F)cc2)C[C@H](OCc2ccc(CO)cc2)O1)N1CCN(Cc2ccc3c(c2)OCO3)CC1	FMDV antiviral inconclusive, HCV inh 10µM
COc1ccc(C(=O)c2ccc(N(C)C)cc2)c(OC)c1	HCV inh inconclusive
CCOc1ccc(/C=C/C(=O)Nc2cccc(C(C)=O)c2)cc1	HCV inh 13µM
Nc1c(C(=O)Nc2ccccc2Cl)c2ccccn2c1C(=O)c1ccc(Cl)cc1	none (no result: AmpC no deterg, HCV inh)
CN(Cc1cnn(-c2ccccc2)c1)C(=O)c1cccc(S(=O)(=O)N(C)c2ccccc2)c1	none (no result: AmpC no deterg, HCV inh, AmpC inh detg)
COCCc1nc2ccc(C(=O)N(C)Cc3cccc(-n4cccn4)c3)cc2o1	none
CC(=O)NNC(=O)CCn1c2c(c3ccccc31)CCCC2	none
COc1cccc(N=Nc2ccc(O)c3ncccc23)c1	HCV inh 6.3µM, HCMV inh -100, AmpC inh detg inconclusive
O=C(C1=C[C@@H](c2ccc(Br)cc2)C[C@@H](OCc2ccc(CO)cc2)O1)N1CCN(Cc2ccccc2)CC1	FMDV antiviral inconclusive, HCV inh inconclusive (no result: HCMV inh)
C1CCN(c2c3c(nc4nnnn24)CCCC3)CC1	HCMV inh -64
O=C(CNCC1CCCCC1)Nc1ccccc1N1CCCCC1	FMDV antiviral inconclusive, HCV inh 11µM, HCMV inh inconclusive, AmpC inh detg inconclusive
CN(C)c1ccc(C(=O)c2ccc(N(C)C)c3ccccc23)cc1	HCV inh 11µM, HCMV inh -80
CC(C)C1N(c2ccccc2)C(N)=C(C#N)C1(C#N)C#N (stereo unspecified)	FMDV antiviral inconclusive, HCV inh inconclusive, HCMV inh -66
CC1CCN(C(=O)c2ccc(NS(=O)(=O)c3ccc4[nH]c(=O)[nH]c4c3)cc2)CC1	HCV inh inconclusive, HCMV inh -98
C1=C(c2c[nH]c3ccccc23)CCN(Cc2ccccc2)C1	HCV inh inconclusive, HCMV inh -97
COc1ccc(OC)c(C2C=C(C34CC5CC(CC(C5)C3)C4)NC(=S)N2)c1 (stereo unspecified)	HCV inh 2.5µM, HCMV inh inconclusive
O=C(Nc1cccc(Cl)c1)Nc1cccc(C(=O)O)c1	FMDV antiviral 14µM
CCOC(=O)C1CCCN(C(=O)c2ccc(-c3ccc([N+](=O)[O-])cc3)o2)C1 (stereo unspecified)	FMDV antiviral inconclusive, HCV inh inconclusive
COc1ccc(C(=O)NC(c2ccccc2Cl)c2cc(Cl)c3cccnc3c2O)cc1 (stereo unspecified)	HCMV inh -98 (no result: AmpC no deterg, HCV inh)
COc1ccc2c(c1)[nH]c1c(C)nccc12	FMDV antiviral inconclusive, HCV inh inconclusive, HCMV inh -95
O=C(NCc1ccc(Cl)cc1)O[C@H]1CC[C@@]23CCCN2C(=O)CCC[C@H]3[C@H]1Cc1ccccc1	none (no result: FMDV antiviral, AmpC no deterg, HCV inh, AmpC inh detg)
CCOc1ccc(-n2nc3ccc(NC(=O)Cc4ccccc4)cc3n2)cc1	FMDV antiviral 22µM, HCMV inh -107 (no result: AmpC no deterg, HCV inh)
COc1ccc(C(CC(=O)N2CCCC2)c2c(OC)cc(OC)c3ccc(=O)oc23)cc1 (stereo unspecified)	HCV inh 2.8µM
COc1ccccc1NC(=O)Cc1ccsc1	none
CN(C)CCC(=O)N1c2ccccc2Sc2ccc(Cl)cc21	HCV inh 6.3µM, HCMV inh inconclusive
COc1ccc(C(=O)c2c(N)sc3c2CCN(C(=O)OC(C)(C)C)C3)cc1	FMDV antiviral inconclusive, HCV inh inconclusive, HCMV inh -84, AmpC inh detg inconclusive
O=C(COC(=O)c1ccccc1OCc1ccccc1Cl)NCC1CCCO1 (stereo unspecified)	FMDV antiviral inconclusive (no result: AmpC inh detg)
CCN1[C@@H]2c3cccc(=O)n3C[C@H]1[C@H](CO)[C@H]2C(=O)OC	none (no result: FMDV antiviral, AmpC no deterg, HCV inh, AmpC inh detg)
O=C(CSc1nc2ccc([N+](=O)[O-])cc2[nH]1)NC1CCCCC1	FMDV antiviral inconclusive
CN1CCN(CCC(=O)N2c3ccccc3Sc3ccc(Cl)cc32)CC1	HCV inh inconclusive
O=C1C=CC(=O)N1Cc1ccncc1	none (no result: AmpC no deterg, AmpC inh detg)
CNC(=S)N/N=C(\C)c1ccc(N2CCOCC2)cc1	HCMV inh -99
COC(COC(N)=O)C1=C(N2CC2)C(=O)C(C)=C(N2CC2)C1=O (stereo unspecified)	HCV inh 0.56µM (no result: AmpC no deterg, AmpC inh detg)
COc1cc2nc(N3CCN(c4cc(C)ccc4C)CC3)nc(N)c2cc1OC	FMDV antiviral 25.1µM, HCV inh 7.08µM, HCMV inh -98.3
COc1ccccc1/C=C/C=N/NC(=O)c1ccc2nc[nH]c2c1	AmpC no deterg 20µM (no result: FMDV antiviral, HCV inh, HCMV inh)
Cc1nccc2c1[nH]c1ccc(Br)cc12	HCV inh 4µM
Cc1nn(-c2ccccc2)c(C)c1C(=O)OCc1ccc(C#N)cc1	HCV inh 13µM
CC(=O)c1c(C)[nH]c(C(=O)CN2C(=O)NC3(CCCCC3)C2=O)c1C	none
CC(C)Cn1c(C(C)C)nc([N+](=O)[O-])c1S(=O)(=O)c1ccc(F)cc1	FMDV antiviral 16µM, HCV inh inconclusive, HCMV inh -72
C/C(=C\c1ccccc1)C(=O)Nc1ccc(Cl)cn1	none
CN1c2ccc(Cl)cc2-c2nc(SCC(=O)NCc3ccccc3)ncc2S1(=O)=O	none (no result: AmpC no deterg, HCV inh)
CN1N=C(N)c2cn(C3OC(COP(=O)(O)O)C(O)C3O)c3ncnc1c23 (stereo unspecified)	HCV inh inconclusive, HCMV inh -70 (no result: AmpC no deterg, AmpC inh detg)
COc1ccc(OC)c(NC(=O)c2cc3cc4ccc(C)cc4nc3s2)c1	none (no result: AmpC no deterg, HCV inh)
Cc1ccc(NC(=O)CCOc2ccccc2)cc1	none
CN(C)Cc1nc2ccccc2c(=O)n1Cc1nc(-c2cccc([N+](=O)[O-])c2)cs1	HCV inh 11µM
Nc1nc(Nc2cccc3ccccc23)nc(C2CCCC2=O)n1 (stereo unspecified)	none (no result: FMDV antiviral, HCV inh)
CCOC(=O)c1cccn1C1C(=O)N(C)c2c(F)cccc21 (stereo unspecified)	none (no result: FMDV antiviral, AmpC no deterg, HCV inh, AmpC inh detg)

Compound activity as filed in PubChem BioAssay.
